Measurements as given in PubChem BioAssay AID488789 (Broad Institute, 2010).
Measured potencies and affinities stand elsewhere. Results filed as inconclusive are left out.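 Rule for the calls: active = samples whose fitted half-maximal inhibition concentration is no more than ten times the top valid dose tested; inconclusive = flat response between -70 and -30, or invalid curve fit; inactive = flat within 30 of zero, potency above limit, or signal rising.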

The molecules below were run against Trypsin (Sus scrofa) (UniProt P00761) (assay: trypsin protease activity blockade – biochemical, quenched peptide fluorescence, cherry-pick, selectivity assay for Rce1 protease inhibitor project, dose response (AID 488789;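 note: more negative means stronger trypsin inhibition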)). Conditions: porcine trypsin, quenched peptide cleavage fluorescence; series mostly up to 10 µM; activity change, negative = inhibition: at the top concentration.
Trypsin (Sus scrofa), sequence (P00761 whole entry, looked up): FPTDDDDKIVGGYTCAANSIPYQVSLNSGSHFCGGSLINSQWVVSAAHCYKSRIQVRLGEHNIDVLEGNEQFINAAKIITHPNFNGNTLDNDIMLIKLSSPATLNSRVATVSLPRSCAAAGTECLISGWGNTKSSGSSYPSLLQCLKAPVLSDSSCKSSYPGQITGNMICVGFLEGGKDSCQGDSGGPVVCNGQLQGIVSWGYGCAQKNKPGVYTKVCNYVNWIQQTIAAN

Activity change, negative = inhibition, inactive:
O=C(c1cnc2n(c1=O)CCS2)N1CCN(C(c2ccccc2)c2ccc(Cl)cc2)CC1 (configuration not stated) 6.3%, CCC(COC)NC(=O)CCc1nnc(Cc2cccc(C(F)(F)F)c2)o1 (configuration not stated) 3.73%, CN1c2ccc(C=O)c3c(C=O)ccc(c23)N(C)C1(C)C 7.96%, Cc1ccc(OCCn2c3ccccc3n3nc(C)c(=O)nc23)cc1 -5.01%, Cc1nc(-c2ccc(Cl)cc2)sc1C1(C)CC(c2ccccc2Br)=NO1 (configuration not stated) 18.1%, CCOc1ccc2[nH]c(=O)c(CN(CCN3CCOCC3)Cc3nnnn3C(C)(C)CC)cc2c1 3.69%, COc1ccc(-c2oc3ncn(Cc4ccco4)c(=N)c3c2-c2ccc(OC)cc2)cc1 -23.5%, CCOc1ccc(NC(=O)CCSc2ccc(C)cc2)cc1 4.59%, Cc1ccc(C(=O)c2c3ccc(C(F)(F)F)cc3[n+]([O-])n2CCCC(N)=O)cc1 8.46%, CC(/C=N\NC(=O)CN1CCN(S(=O)(=O)c2ccc(C)cc2)CC1)=C\c1ccccc1 7.87%, CCCCCCCCCCC[N+](C)(C)CC/C=C1/c2ccccc2Sc2ccc(Cl)cc21 -9.31%, CCN(CC)c1ccc(C(=O)c2ccccc2C(=O)O)c(O)c1 -0.441%, CC(C)[C@H](NC(=O)OCc1ccccc1)C(=O)OCC(=O)Nc1c(F)cccc1F -4.5%, O=C(Nc1cc(S(=O)(=O)N2CCOCC2)ccc1N1CCCC1)c1cnccn1 1.72%, CCOC(=O)C1=C(C)OC(N)=C(C#N)C1c1cc2c(cc1[N+](=O)[O-])OCO2 (configuration not stated) 8.41%, COc1ccc(/C=N/NC(=O)c2ccc(Cl)cc2)cc1COC(C)=O 5.75%, C/C(CC1(O)C(=O)Nc2ccccc21)=N\O (configuration not stated) 30.9%, Cn1c(CN2CCOCC2)c(C#N)c2ccccc21 6.74%, CC(C)c1c(C(=O)N/N=C/c2c[nH]c3ccccc23)nnn1-c1nonc1N -3.47%, O=C(O)c1ccc2cccc(Cl)c2c1O 9.83%, CS(=O)(=O)Nc1ccccc1C(=O)NCc1ccccc1Cl 10.6%, CCOc1cc(CNC2CCCC2)ccc1OCc1ccccc1Cl 12.6%, Cc1nc(SC(C(=O)c2ccccc2)c2ccccc2)nc2ccccc12 (configuration not stated) 3.6%, Cc1cc2cc(C(=O)N3CCc4c([nH]c5ccccc45)C3c3ccccn3)ccc2o1 (configuration not stated) 3.48%, CC(=O)N1c2ccc([N+](=O)[O-])cc2NC(=O)CC1C (configuration not stated) 3.92%, Nc1c(Cl)cc(C2=NCCn3nc4cc(C(F)(F)F)ccc4c32)cc1Cl 5.69%, CC1(c2ccc(OCC#N)cc2)C=C(c2ccc(OCC#N)cc2)n2nc(C(F)(F)F)nc2N1 (configuration not stated) 5.89%, CCO[C@H]1OC(C(=O)Nc2ccccc2)=C[C@@H](c2csc3ccccc23)[C@@H]1CCCO 1.83%, CN(C)CCCN(C(=O)c1cc(-c2cccs2)nc2ccccc12)c1nc2ccc(F)cc2s1 -3.8%, c1coc(-c2ccnc3ncnn23)c1 7.79%, Cc1ccc2c(c1)sc[n+]2Cc1ccccc1 3.87%, O=C(Nc1ccc(F)cc1)Oc1ccccc1N1CCOCC1 -3.6%, C#CCNC(=O)C1=C[C@@H](C2CCCCC2)C[C@@H](OCc2ccc(CO)cc2)O1 12.6%, COc1cc(-c2nc3ccccn3c2/N=C/c2cccc(OC)c2O)ccc1O 1.16%, CCOc1ccc(-c2nc(CCl)cs2)cc1OC -9.87%, CC(=O)c1c(C)[nH]c(C(=O)OCc2ccc(Br)cc2)c1C 3.12%, CSc1nnc(-c2sc(-c3ccccc3)nc2C)n1C 12.8%
